In the supplement of paper PMC10338343:
± gives the standard deviation.

What follows are sequences tested on MILI (PIWIL2) piRISC loaded with L1MC piRNA (26 nt) (assay: pre-steady-state target cleavage rate (min^-1); guide: L1MC piRNA 5'p-UAACUAAAUACUAUGCAAGCUGUAGG; MIWI and MILI are mouse PIWI proteins and EfPiwi is from a freshwater sponge; tags in brackets are library labels; higher = faster piRNA-guided slicing of the target). Details: auxiliary factor: 500 nM mouse GTSF1.
Experimental: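 Cleave-'n-Seq: a library of target RNAs (target site embedded in constant flanks, ACAGCATTCCGCGTTAGTGATATCCG... 5' flank; DNA-blocked outside the site) at 0.1 nM was incubated with 1 nM active mouse MILI or MIWI piRISC (synthetic 5'-monophosphorylated piRNA guide) with or without 500 nM mouse GTSF1 at 33 °C for 1 min to 16 h. Uncleaved targets were sequenced and normalised to non-target controls, and the pooled three trials were fitted to a burst-and-steady-state model to give the pre-steady-state cleavage rate (min^-1; k3 is constrained to at most 1e-4). Sequence is the target site only; target names encode pairing extent (gX:gY) and contiguous / 1-mismatch / 2-mismatch / bulge geometry. Fits with R² ≤ 0 are excluded.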

Sequence | pre-steady-state target cleavage rate
UCCUGGAUCAGCUUGGUUAGUAUUUAGAAA | 0.0485 ± 0.016
UCCUGCUACAGCUUGCAUUGUAUUUAGAAA | 0.111 ± 0.03
UCCUGCUAGAGCUAGCAUAGUAUUUAGUUA | 0.237 ± 0.031
UCCUGGAUGUCGAUGCAUAGUAUUUAGUAUA | 0.0977 ± 0.016
UCCUGGUACAGCAUGCAUAGUAUUUACUUA | 0.0914 ± 0.025
UCCUGGAUGAGCUUGCAUAGUAUUUAGUCUA | 0.0419 ± 0.013
UCCUCGUACAGCUUGCAUAGUUUUUAGUUA | 0.0651 ± 0.008
UCCUCCUACAGCUUGGUUAGUAUUUAGUUA | 0.269 ± 0.016
UCCUGCUACAGCUUGCAUUGUUUUUAGUUA | 0.0212 ± 0.007
UCCUCCUACAGCUUGCAUAGUUAUUUCAAA | 0.0507 ± 0.016
UCCUGGAACAGCUUGGAUAGUUUUUAGUUA | 0.0453 ± 0.0097
UCCUGGAACUCCUUGCAUAGUAUUUAGUUA | 0.238 ± 0.02
UCCUGGAUCAGCAAGCAUAGUAUUUUCAAA | 0.024 ± 0.0074
UCCUGGAUCACCUUGCAUAGUAUUAAGUUA | 0.201 ± 0.034
UCCUGGAUGUCCUUGCAUACUUUUUAGUUA | 0.00626 ± 0.004
UCCUGGAUCAGCGUUGCAUAGUAUUUAGUUA | 0.212 ± 0.016
UCCUGGUAACAGCUUGCAUAGUAUUUAGUUA | 0.244 ± 0.02
UCCUCCUGCAGCUUGCAUAGUAUUUAGUUA | 0.301 ± 0.018
UCCUCCUACAGCUUGCAUAGUAUUUAGUUA [g2:g26:cont:t1A] | 0.344 ± 0.02
UCCUGGAUCAGCUUGCAUAGUAUAUUAGUUA | 0.273 ± 0.015
UCCUGGAUCAGCUUGCAUUGUUUUUAGUUA | 0.0121 ± 0.0054
UCCUGCUACAGCUUGCAUAGUAUAUUAGUUA | 0.389 ± 0.042
UCCUCCUACUGCUUGCAUAGUAUUUAGAUA | 0.085 ± 0.015

Same assay, conditions: auxiliary factor: none (no GTSF1)

Sequence | pre-steady-state target cleavage rate
UCCUGCUAGAGCUAGCAUAGUAUUUAGUUA | 0.00417 ± 0.0027
UCCUGGAUGUCGAUGCAUAGUAUUUAGUAUA | 0.00504 ± 0.0027
UCCUGGUACAGCAUGCAUAGUAUUUACUUA | 0.00419 ± 0.0038
UCCUCGUACAGCUUGCAUAGUUUUUAGUUA | 0.00493 ± 0.0018
UCCUCCUACAGCUUGGUUAGUAUUUAGUUA | 0.00996 ± 0.0021
UCCUGCUACAGCUUGCAUUGUUUUUAGUUA | 0.00289 ± 0.0028
UCCUGGAACUCCUUGCAUAGUAUUUAGUUA | 0.00487 ± 0.0017
UCCUGGAUCACCUUGCAUAGUAUUAAGUUA | 0.00424 ± 0.0023
UCCUGGAUGUCCUUGCAUACUUUUUAGUUA | 0.0024 ± 0.0022
UCCUGGAUCAGCGUUGCAUAGUAUUUAGUUA | 0.00789 ± 0.0028
UCCUGGUAACAGCUUGCAUAGUAUUUAGUUA | 0.016 ± 0.0044
UCCUCCUGCAGCUUGCAUAGUAUUUAGUUA | 0.0088 ± 0.0027
UCCUCCUACAGCUUGCAUAGUAUUUAGUUA [g2:g26:cont:t1A] | 0.0103 ± 0.003
UCCUGGAUCAGCUUGCAUAGUAUAUUAGUUA | 0.00593 ± 0.0025
UCCUGGAUCAGCUUGCAUUGUUUUUAGUUA | 0.00431 ± 0.0023
UCCUGCUACAGCUUGCAUAGUAUAUUAGUUA | 0.00735 ± 0.0029
